This is part of a sample that, as a whole, favours compounds with a hit. Of some 83,000 tested, about 20% had one in any assay.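 How to read the values: 0–100, growth inhibition (40 = 60% inhibited); 0, no net growth; -100 to 0, cell death (-40 = 40% of starting cells died; -100 = all dead).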 Unmarked numbers belong to inactive results. Calls of active or inactive are those of the source. Rule for the calls: active = growth percent below 10; inactive = the rest.

This assay has as its system MDA-MB-231 breast. Kind of assay: NCI-60 one-dose screen, 48 h (100 = growth as untreated, 0 = no growth, -100 = all killed). Particulars: 10 µM unless noted.
In the case of `C=C[C@H]1CCC/C=C/[C@@H]2C[C@H](O)C[C@H]2[C@H](O)/C=C/C(=O)O1`, the growth was -74% (active).

Consider `C=CC(=O)N1CN(C(=O)C=C)CN(C(=O)C=C)C1`, for which the growth is 103%.

Regarding `CC(C)CCSc1nc(Nc2ccccc2)c(C#N)c(-c2ccc(F)cc2)n1`, the growth was 46.2%.

In the case of `COC(=O)c1ccc2c(c1)nc(-c1cc3ccccc3[nH]c1=O)n2-c1cc(C(C)(C)C)[nH]n1`, the growth is 68.4%.

Turning to `O=C1NN(C(=O)c2ccccc2)C(c2ccc(Cl)c(Cl)c2)=C/C1=C\c1ccccc1[N+](=O)[O-]`, the growth is 49.9% [6.75 µM].

On to `O=C(CCl)Nc1ccc2c(c1)C(=O)c1ccccc1C2=O`, for which the growth is -5.91% (active).

Turning to `CCOC(=O)C1C(=O)C=C(c2cc(OC)c(OC)c(OC)c2)CC1c1sc(N(C)Cc2ccccc2)nc1Cl` (stereo not given), the growth was 82.9%.

Consider `N/C(=N\OC(=O)c1ccccc1)C(C(=O)NOC(=O)c1ccccc1)C1CCCCC1` (stereo not given), for which the growth was 81.8%.

For the compound `C=C(C)[C@@H]1CC[C@]2(C(=O)O)CC[C@]3(C)[C@H](CC[C@@H]4[C@@]5(C)C[C@@H](CC#Cc6ccc(C(C)=O)s6)[C@H](O)C(C)(C)[C@@H]5CC[C@]43C)[C@@H]12`, the growth is 91.9%.

Consider `CC(C)[C@@H]1C=C2CC[C@H]3[C@](C)(CN)CCC[C@]3(C)[C@H]2CC1`, for which the growth is 61.3%.

For the compound `COc1ccc(-c2cc(-c3cn(-c4cccc(Cl)c4)nc3-c3ccc(OC)cc3)[nH]c(=S)n2)cc1`, the growth was 67.7%.

`CCN1CCN(Cc2ccc(NC(=O)Nc3ccc(-n4ccc5c(NC(=O)c6ccccc6)nccc54)cc3)cc2C(F)(F)F)CC1`: the growth was -39.3% (active).

In the case of `Clc1ccc(C2=NN[C@H](c3cn(-c4ccccc4)nc3-c3ccccc3)C2)cc1`, the growth is 64.4%.

In the case of `CC(C)CC1NC(=O)C(CC(C)C)N(CO)C1=O` (stereo not given), the growth is 97.1%.

On to `c1ccc(-c2ccc(-c3ccccc3)[nH]2)cc1`, for which the growth is 89.5%.

With `C=CCN(CC#N)CC=C`, the growth is 111%.

Take `COc1ccc2c(c1)sc1nc(-c3ccccc3)c(-c3cccc4ccccc34)n12`: the growth was 39.7%.

As to `CC(C)c1nc2ccccc2n1CC(=O)N/N=C/c1cccc(O)c1`, the growth was 93.4%.

Consider `CCCCCCCC/C=C\CCCCCCCC(=O)OCCCCCC`, for which the growth is 136%.

Regarding `CCN(CC)c1ccc(/C=N/NC(=O)c2ccc(S(C)(=O)=O)cc2)c(O)c1`, the growth was 43.2%.

As for `CC(=O)CC(c1ccc([N+](=O)[O-])cc1)c1c(O)c2ccccc2oc1=O` (stereo not given), the growth was 95.9%.

For `CC1CCCN(CCCCOc2ccc(-c3ccc(C#N)cc3)cc2)C1` (stereo not given), the growth was 84.6%.

Consider `Cn1c(-c2ccccc2)cc(=O)n1-c1ccccc1`, for which the growth is 100%.

Turning to `O=C(NCCN1CCCC1)n1cc(-c2ccncc2)c(-c2cc(O)cc(Cl)c2)n1`, the growth is 80.8%.

`C(=Nc1ccc(-c2ccc(N=Cc3ccccc3)cc2)cc1)c1ccccc1`: the growth is 88.2%.

These data come from PubChem BioAssay (NCI).
